Experimental findings from PubChem BioAssay (NCATS) are described below.

Records with an inconclusive call do not appear. Activity calls are given as the source filed them. Calls follow the shape of the dose curve; as a rule, active = well fitted curve in the direction sought with a large enough effect; inconclusive = small, poorly fitted or top-dose-only effect, or another doubt; inactive = no such curve, though single readings can be large; an effect the other way counts as inactive or inconclusive.

Assay [1] in a line: qHTS of pediatric cancer cell lines to identify multiple opportunities for drug repurposing: Primary screen for LAN-5 cells (AID 1347100). In short, it runs like this: (§1)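 Cells (500-1,000/well) rested 5 h, then received compounds for 48 h; metabolically active cells were measured by CellTiter-Glo luminescence. Final concentrations spanned up to 46 µM (MIPE, 11-point) or 0.59 nM-46 µM (NPC, 8-point) in primary screens, 11-point in follow-ups.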
For orientation: In qHTS, concentration-response curves come from the screen itself.

The nature of assay [2]: qHTS of pediatric cancer cell lines to identify multiple opportunities for drug repurposing: Primary screen for BT-12 cells (AID 1347101). Also: nearly all actives have a fitted effect of over 25% in size. The procedure, abridged:
as §1

Assay [3] in a line: qHTS of pediatric cancer cell lines to identify multiple opportunities for drug repurposing: Primary screen for Rh18 cells (AID 1347102). Also: nearly all actives have a fitted effect of over 65% in size. In short, it runs like this: as §1
The nature of assay [4]: qHTS of pediatric cancer cell lines to identify multiple opportunities for drug repurposing: Primary screen for OHS-50 cells (AID 1347103). Also: nearly all actives have a fitted effect of over 40% in size. Also: potency is read from the fitted curve at half-maximal effect. In short, it runs like this: as §1
Assay [5] can be described thus: qHTS of pediatric cancer cell lines to identify multiple opportunities for drug repurposing: Primary screen for RD cells (AID 1347104). Also: nearly all actives have a fitted effect of over 55% in size. The procedure, abridged: (§2)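 Cells seeded at 500-1,000 cells/well in growth media, rested 5 hours at 37 degrees C, 5% CO2, then dosed; MIPE compounds at 11-point (from 0.78 nM) and NPC at 8-point (from 0.59 nM) final concentrations. Viability by CellTiter-Glo luminescence after 48 hours.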

Assay [6] can be described thus: qHTS of pediatric cancer cell lines to identify multiple opportunities for drug repurposing: Primary screen for MG 63 (6-TG R) cells (AID 1347105). Also: nearly all actives have a fitted effect of over 50% in size. The procedure, abridged: as §2
Assay [7] is described as follows: qHTS of pediatric cancer cell lines to identify multiple opportunities for drug repurposing: Primary screen for control Hh wild type fibroblast cells (AID 1347106).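 Also: series mostly up to about 46 µM; a drop in luminescence marks cytotoxicity and a rise apparent proliferation; nearly all actives have a fitted effect of over 55% in size.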 The procedure, abridged: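 Viability after 48 h compound treatment at 37C, 500-1,000 cells/well, read as ATP luminescence with CellTiter-Glo. Primary screens used 11-point (MIPE, 0.78 nM-46 µM) or 8-point (NPC, 0.59 nM-46 µM) final concentrations; follow-up screens used 11-point dilutions.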

Assay [8] in a line: qHTS of pediatric cancer cell lines to identify multiple opportunities for drug repurposing: Primary screen for Rh30 cells (AID 1347107). Also: series mostly up to about 46 µM; nearly all actives have a fitted effect of over 75% in size. In short, it runs like this: as §1
A short description of assay [9]: qHTS of pediatric cancer cell lines to identify multiple opportunities for drug repurposing: Primary screen for Rh41 cells (AID 1347108).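 Also: series mostly up to about 46 µM; luminescence drop marks cytotoxic hits; nearly all actives have a fitted effect of over 70% in size.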 In short, it runs like this:
as §2

Consider `CN1C[C@H]2c3ccccc3Oc3ccc(Cl)cc3[C@@H]2C1`, for which the Potency result in [1], in assay [2], in assay [3], in assay [5], in [6] and in assay [7] was “inactive” throughout. Besides, the Potency entry in assay [8] is “inactive”. Further, the Potency in assay [4] was 21.9 µM (active).
For the compound `C[N+]1(C)[C@@H]2CC(OC(=O)[C@H](CO)c3ccccc3)C[C@H]1[C@H]1O[C@@H]12` (some centres not stated), the Potency result in assay [1], in assay [2], in assay [3], in [4], in [5] and in assay [6] was “inactive” in each case. For the same compound, the Potency result in assay [7] and in assay [8] was “inactive” throughout.
In the case of `Cc1cccc(C)c1OCC(C)N` (configuration not stated), the Potency result in [1], in [2], in assay [3], in assay [4], in assay [5] and in assay [6] was “inactive” throughout. Further, the Potency result in assay [7], in [8] and in assay [9] was “inactive” throughout.
Regarding `C[C@@H](O)[C@H]1C(=O)N2C(C(=O)O)=C(S[C@@H]3CN[C@H](C(=O)N(C)C)C3)[C@H](C)[C@H]12`, the Potency result in [1], in assay [2], in [3], in assay [4], in [5] and in assay [6] was “inactive” in each case. Further, the Potency entry in assay [7], in assay [8] and in assay [9] was “inactive” throughout.
Take `CC(C)(C)OC(=O)N[C@H]1CCCCCC=C[C@@H]2C[C@@]2(C(=O)NS(=O)(=O)C2CC2)NC(=O)[C@@H]2C[C@@H](OC(=O)N3Cc4cccc(F)c4C3)CN2C1=O`: the Potency entry in assay [1], in [2], in assay [3], in [4], in assay [5] and in assay [6] was “inactive” each time. Further, the Potency result in assay [7] and in [8] was “inactive” each time.
Regarding `CCn1cc(C(=O)O)c(=O)c2ccc(C)nc21`, the Potency result in [1], in [2], in [3], in assay [4], in assay [5] and in assay [6] was “inactive” each time. Also, the Potency entry in [7], in assay [8] and in assay [9] was “inactive” in each case.
Consider `O=C(O)Cc1cccc2ccccc12`, for which the Potency result in assay [1], in [2], in [3], in assay [4], in assay [5] and in assay [6] was “inactive” throughout. In addition, the Potency result in assay [7], in assay [8] and in assay [9] was “inactive” each time.
Consider `CC(=Cc1ccccc1)C=C1SC(=S)N(CC(=O)O)C1=O`, for which the Potency entry in [1], in [2], in assay [3], in [4], in assay [5] and in assay [6] was “inactive” each time. The Potency entry in assay [7], in [8] and in assay [9] was “inactive” throughout.
In the case of `COc1ccc2cccc(CCNC(C)=O)c2c1`, the Potency entry in assay [1], in assay [2], in assay [3], in assay [4], in assay [5] and in [6] was “inactive” each time. Also, the Potency entry in [7], in [8] and in assay [9] was “inactive” throughout.
Turning to `CC(=O)c1ccc(S(=O)(=O)NC(=O)NC2CCCCC2)cc1`, the Potency entry in assay [1], in assay [2], in assay [3], in [4], in assay [5] and in assay [6] was “inactive” throughout. In addition, the Potency result in [7], in assay [8] and in [9] was “inactive” each time.
For the compound `O=c1c(-c2ccc(O)cc2)coc2cc(O[C@@H]3O[C@H](CO)[C@H](O)[C@H](O)[C@H]3O)ccc12`, the Potency result in assay [1], in assay [2], in assay [3], in [4], in assay [5] and in assay [6] was “inactive” throughout. In addition, the Potency entry in assay [7], in [8] and in assay [9] was “inactive” throughout.
For `CNC(=O)c1ccc2cc(C3(O)CCn4cncc43)ccc2c1` (configuration not stated), the Potency entry in assay [1], in assay [2], in [3], in [4], in [5] and in [6] was “inactive” in each case. For the same compound, the Potency entry in assay [7], in assay [8] and in assay [9] was “inactive” each time.
For `NC(N)=Nc1nc(CSCC/C(N)=N/S(N)(=O)=O)cs1`, the Potency entry in [1], in assay [2], in assay [3], in assay [4], in assay [5] and in assay [6] was “inactive” each time. In addition, the Potency result in assay [7], in assay [8] and in assay [9] was “inactive” each time.
Turning to `O=C(O)c1ccccc1C(=O)Nc1ccc(-c2ccccc2)cc1`, the Potency result in assay [1], in assay [2], in assay [3], in assay [4], in assay [5] and in assay [6] was “inactive” each time. The Potency entry in assay [7] and in [8] was “inactive” in each case.
For the compound `COc1cc(O)c2c(c1)C(=O)c1cc(C)cc(O)c1C2=O`, the Potency result in assay [1], in assay [2], in assay [3], in assay [4], in assay [5] and in [6] was “inactive” each time. The Potency entry in assay [7] is “inactive”.
In the case of `OC[C@@H](O)[C@H](O)[C@H](O)[C@@H](O)CO`, the Potency result in assay [1], in [2], in assay [3], in [4], in assay [5] and in assay [6] was “inactive” in each case. The Potency entry in [7], in assay [8] and in assay [9] was “inactive” each time.
Take `O=C(CCc1ccc(O)cc1)c1c(O)cc(O)cc1O[C@@H]1O[C@H](CO)[C@H](O)[C@H](O)[C@H]1O`: the Potency result in assay [1], in assay [2], in assay [3], in assay [4], in assay [5] and in assay [6] was “inactive” throughout. For the same compound, the Potency entry in assay [7], in assay [8] and in assay [9] was “inactive” in each case.
As to `O=c1c(-c2ccc(O)cc2)coc2cc(O)ccc12`, the Potency entry in assay [1], in assay [2], in [3], in assay [4], in assay [5] and in assay [6] was “inactive” in each case. The Potency result in assay [7], in assay [8] and in assay [9] was “inactive” throughout.
`CCN(CC)C(=O)c1ccc(O)c(OC)c1`: the Potency result in [1], in assay [2], in [3], in [4], in assay [5] and in [6] was “inactive” throughout. Further, the Potency entry in [7], in assay [8] and in [9] was “inactive” in each case.
As for `O=C1NCC2(CCN(CCc3ccccc3)CC2)O1`, the Potency entry in [1], in assay [2], in assay [3], in [4], in [5] and in assay [6] was “inactive” each time. Further, the Potency entry in [7] and in assay [8] was “inactive” throughout.
As to `CCOC(=O)O[C@]1(C(=O)OCCl)CC[C@@H]2[C@H]3CCC4=CC(=O)C=C[C@]4(C)[C@@H]3[C@@H](O)C[C@@]21C`, the Potency entry in [1], in assay [2], in assay [3], in assay [4], in [5] and in [6] was “inactive” throughout. For the same compound, the Potency entry in [7], in assay [8] and in assay [9] was “inactive” throughout.
